Consider 5 compounds from PubChem BioAssay (EPA / NIEHS).

For assay [1], the target named is Paired box protein Pax-6 (Homo sapiens) (UniProt P26367). Description: ATG_Pax6_CIS: Attagene CIS-FACTORIAL HepG2 Assay for human Paired Box 6 (PAX6) (AID 2282956). Conditions: HepG2 CIS-FACTORIAL PAX6 reporter transcription, RNA readout; actives raise or lower the signal. In short, it runs like this: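 HepG2 cells transiently transfected with multiplexed cis-promoter reporter units (endogenous TF activity) were dosed for 24 h. Reporter mRNA was quantified by RT-PCR, 6-FAM labeling, HpaI digestion and capillary electrophoresis; bidirectional fitting versus DMSO baseline.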

The nature of assay [2]: ATG_PXRE_CIS: Attagene CIS-FACTORIAL HepG2 Assay for human Pregnane X Receptor Element (PXRE) (AID 2282957). The note with it: HepG2 Attagene CIS-FACTORIAL PXRE reporter, mRNA; actives raise or lower the signal. In short, it runs like this:
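Cells: HepG2, transiently transfected reporter units under cis promoter control. Exposure: 24 h. Detection: reporter mRNA via RT-PCR/CE fluorescence; bidirectional fitting, DMSO-referenced.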

A short description of assay [3]: ATG_PPRE_CIS: Attagene CIS-FACTORIAL HepG2 Assay for human Peroxisome Proliferator-activated Response Element (PPRE) (AID 2282958). Conditions: HepG2 PPRE cis-element reporter, Attagene transcription factor profiling; actives raise or lower the signal. A digest of the protocol:
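Transcript-level reporter induction in transfected HepG2 cells after 24 h chemical exposure, quantified by fluorescence from RT-PCR products separated by capillary electrophoresis.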

Assay [4] is described as follows: ATG_RORE_CIS: Attagene CIS-FACTORIAL HepG2 Assay for human RAR-related Orphan Receptor Element (RORE) (AID 2282959). The note with it: HepG2 Attagene cis-factorial RORE reporter, mRNA; actives raise or lower the signal. A digest of the protocol: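 Multiplexed reporter assay measuring mRNA induction from a cis promoter element in transiently transfected HepG2 cells after 24 h treatment. Detection via RT-PCR and capillary electrophoresis fluorescence; DMSO serves as baseline.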

Assay [5] is described as follows: ATG_Sox_CIS: Attagene CIS-FACTORIAL HepG2 Assay for human SRY-box transcription factor (SOX) (AID 2282960). The note with it: HepG2 Attagene cis-factorial SOX reporter, mRNA; actives raise or lower the signal. In short, it runs like this: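 Cells were transfected with reporter constructs under cis-regulatory promoters, then exposed to chemicals for 24 h. Reporter transcripts were quantified by fluorescence after RT-PCR and capillary electrophoresis; activity was fitted in both directions against DMSO.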

The target in assay [6] is Transcription factor Sp1 (Homo sapiens) (UniProt P08047). The experiment in a line: ATG_Sp1_CIS: Attagene CIS-FACTORIAL HepG2 Assay for human Specificity Protein 1 (Sp1) (AID 2282961). Conditions: HepG2 Sp1 cis-reporter transcription, actives raise or lower the signal. In short, it runs like this: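 Measures mRNA induction of an Sp1-linked reporter in HepG2 cells 24 h post-dosing. Multiplexed reporters read by RT-PCR and capillary electrophoresis; DMSO serves as negative control and baseline.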

Assay [7] in a line: ATG_SREBP_CIS: Attagene CIS-FACTORIAL HepG2 Assay for human Sterol Regulatory Element Binding (SREBP) (AID 2282962). The note with it: HepG2 Attagene cis-factorial SREBP reporter, mRNA; actives raise or lower the signal. In short, it runs like this: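 HepG2 cells transiently transfected with multiplexed cis-element reporter units report endogenous transcription factor activity. After 24 h of chemical exposure, reporter mRNA was quantified by RT-PCR, 6-FAM labelling, HpaI digestion and capillary electrophoresis; bidirectional fits used DMSO as baseline.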

The target of assay [8] is Signal transducer and activator of transcription 3 (Homo sapiens) (UniProt P40763). The experiment in a line: ATG_STAT3_CIS: Attagene CIS-FACTORIAL HepG2 Assay for human Signal Transducer and Activator of Transcription 3 (STAT3) (AID 2282963). The note with it: HepG2, Attagene cis-factorial STAT3 reporter transcription; actives raise or lower the signal. A digest of the protocol:
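HepG2 cells transiently transfected with cis-element-driven multiple reporter transcription units; after 24 h chemical exposure, reporter mRNA measured by RT-PCR, 6-FAM primer-extension labelling, HpaI digestion and capillary electrophoresis. Bidirectional fitting versus DMSO baseline.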

The nature of assay [9]: ATG_TA_CIS: Attagene CIS-FACTORIAL HepG2 Assay for human TA Basal Promoter (AID 2282964). The note with it: HepG2 Attagene CIS-factorial TA basal promoter reporter; actives raise or lower the signal. In short, it runs like this:
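Background-control readout: TA basal promoter reporter mRNA, fitted in both directions relative to DMSO. Measured by RT-PCR and capillary electrophoresis 24 hours after treating HepG2 human liver cells transiently carrying multiplexed cis-regulated reporter constructs.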

The nature of assay [10]: ATG_TAL_CIS: Attagene CIS-FACTORIAL HepG2 Assay for human TAL Basal Promoter (AID 2282966).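 Further: background control endpoint measuring basal TAL promoter reporter mRNA not a specific factor.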 Conditions: HepG2 Attagene cis-factorial TAL promoter reporter; actives raise or lower the signal. In short, it runs like this: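 RT-PCR plus capillary electrophoresis quantifies reporter mRNA induction in transiently transfected HepG2 cells after 24 h chemical treatment. DMSO serves as negative control and baseline for bidirectional fitting.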

Assay [11] in a line: ATG_TGFb_CIS: Attagene CIS-FACTORIAL HepG2 Assay for human Transforming Growth Factor (TGF) (AID 2282967). The note with it: HepG2 Attagene CIS TGFb reporter, mRNA transcription; actives raise or lower the signal. In short, it runs like this: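 Endogenous TGFB1-linked transcription factor activity read as reporter mRNA via RT-PCR and capillary electrophoresis, 24 h after dosing transiently transfected HepG2 cells. Gain or loss of signal fitted relative to DMSO.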

The nature of assay [12]: ATG_VDRE_CIS: Attagene CIS-FACTORIAL HepG2 Assay for human Vitamin D Receptor Element (VDRE) (AID 2282968). Conditions: HepG2 VDRE cis-reporter transcription, actives raise or lower the signal. A digest of the protocol: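 HepG2 cells transiently transfected with cis-element reporter units, dosed 24 h; reporter mRNA measured by RT-PCR, 6-FAM labeling, HpaI digestion and capillary electrophoresis. Activity fitted bidirectionally against DMSO baseline.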

Assay [13] has as its target Nuclear receptor subfamily 1 group I member 3 (Homo sapiens) (UniProt Q14994). The experiment in a line: ATG_CAR_TRANS: Attagene TRANS-FACTORIAL HepG2 Assay for human Constitutive Androstane Receptor (CAR) (AID 2282969; active means hit-call score of the fitted dose curve at least 0.9, where 1 is the maximum;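 further: activators raise reporter mRNA above DMSO so AC50 marks induction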). The note with it: HepG2 Attagene TRANS-FACTORIAL CAR reporter. In short, it runs like this:
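HepG2 cells transiently transfected with multiplexed GAL4-UAS reporter units expressing chimeric NR-Gal4 proteins; compound exposure 24 h. Reporter mRNA measured by RT-PCR, 6-FAM labelling, HpaI digestion and capillary electrophoresis; gain-of-signal fitted against DMSO baseline.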

The target of assay [14] is Estrogen receptor (Homo sapiens) (UniProt P03372). The experiment in a line: ATG_ERa_TRANS: Attagene TRANS-FACTORIAL HepG2 Assay for human Estrogen Receptor alpha (ERa) (AID 2282970; active means hit-call score of the fitted dose curve at least 0.9, where 1 is the maximum). Conditions: HepG2 Attagene TRANS ERa GAL4 reporter, mRNA. A digest of the protocol: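 Cells: HepG2, transiently transfected. Construct: GAL4-UAS reporter units regulated by exogenous NR-Gal4 chimeras. Time: 24 h. Detection: reporter mRNA by RT-PCR, capillary electrophoresis, fluorescence. Baseline: DMSO, upward fitting.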

Assay [15] concerns the target Steroid hormone receptor ERR1 (Homo sapiens) (UniProt P11474). The experiment in a line: ATG_ERRa_TRANS: Attagene TRANS-FACTORIAL HepG2 Assay for human Estrogen-Related Receptor alpha (ERRa) (AID 2282971; active means hit-call score of the fitted dose curve at least 0.9, where 1 is the maximum). The note with it: HepG2 Attagene TRANS reporter, ERRa transactivation. In short, it runs like this: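 Reporter transcripts from ERRa-Gal4 chimera activity measured in transiently transfected human HepG2 cells 24 hours after dosing, using RT-PCR with 6-FAM primer extension, HpaI digestion and capillary electrophoresis; DMSO is baseline.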

Assay [16] has as its target X-box-binding protein 1 (Homo sapiens) (UniProt P17861). The experiment in a line: ATG_Xbp1_CIS: Attagene CIS-FACTORIAL HepG2 Assay for human X-box Binding Protein 1 (XBP1) (AID 2282972). Conditions: HepG2 XBP1 cis-element reporter, Attagene multiplex; actives raise or lower the signal. In short, it runs like this:
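HepG2 cells transiently transfected with cis-regulated multiple reporter transcription units; endogenous transcription factor activity measured 24 hours after chemical dosing. Reporter mRNA quantified by RT-PCR, 6-FAM primer extension, HpaI digestion and capillary electrophoresis; bidirectional fitting versus DMSO.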

Assay [17] in a line: ATG_M_19_TRANS: Attagene TRANS-FACTORIAL HepG2 Assay for M19 Transcription Factor (Internal Marker) (AID 2282974; active means hit-call score of the fitted dose curve at least 0.9, where 1 is the maximum). Conditions: HepG2 Attagene TRANS-FACTORIAL M19 internal marker reporter. In short, it runs like this:
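After transfection of HepG2 with GAL4-UAS-driven reporter constructs, cells are dosed for 24 h. Total RNA is reverse-transcribed, reporter sequences PCR-amplified and labelled, then HpaI-digested and sized by capillary electrophoresis.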

The target of assay [18] is Estrogen-related receptor gamma (Homo sapiens) (UniProt P62508). Description: ATG_ERRg_TRANS: Attagene TRANS-FACTORIAL HepG2 Assay for human Estrogen-Related Receptor gamma (ERRg) (AID 2282977; active means hit-call score of the fitted dose curve at least 0.9, where 1 is the maximum;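 further: hits increase reporter signal over DMSO so potencies reflect activators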). Conditions: HepG2 Attagene TRANS reporter, ERRg transactivation. A digest of the protocol: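 Transient HepG2 transfectants, 24 h compound exposure, GAL4-UAS reporter mRNA by RT-PCR/6-FAM labelling/capillary electrophoresis; positive direction vs DMSO.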

A short description of assay [19]: ATG_GAL4_TRANS: Attagene TRANS-FACTORIAL HepG2 Assay for GAL4 (Internal Marker) (AID 2282976; active means hit-call score of the fitted dose curve at least 0.9, where 1 is the maximum). The note with it: HepG2 Attagene TRANS GAL4 internal marker reporter. A digest of the protocol:
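In transfected human HepG2 liver cells dosed 24 h, GAL4 reporter mRNA serves as a baseline marker. Detection by RT-PCR with fluorescent capillary electrophoresis, activity fitted upward relative to DMSO.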

Records with an inconclusive call do not appear. Active and inactive are the calls of the source. How the source made its calls, unless noted: active means hit-call score of the fitted dose curve at least 0.9, where 1 is the maximum; inactive means score below 0.9.

Chain of Transcription factor Sp1 (Homo sapiens) (P08047 whole entry, looked up): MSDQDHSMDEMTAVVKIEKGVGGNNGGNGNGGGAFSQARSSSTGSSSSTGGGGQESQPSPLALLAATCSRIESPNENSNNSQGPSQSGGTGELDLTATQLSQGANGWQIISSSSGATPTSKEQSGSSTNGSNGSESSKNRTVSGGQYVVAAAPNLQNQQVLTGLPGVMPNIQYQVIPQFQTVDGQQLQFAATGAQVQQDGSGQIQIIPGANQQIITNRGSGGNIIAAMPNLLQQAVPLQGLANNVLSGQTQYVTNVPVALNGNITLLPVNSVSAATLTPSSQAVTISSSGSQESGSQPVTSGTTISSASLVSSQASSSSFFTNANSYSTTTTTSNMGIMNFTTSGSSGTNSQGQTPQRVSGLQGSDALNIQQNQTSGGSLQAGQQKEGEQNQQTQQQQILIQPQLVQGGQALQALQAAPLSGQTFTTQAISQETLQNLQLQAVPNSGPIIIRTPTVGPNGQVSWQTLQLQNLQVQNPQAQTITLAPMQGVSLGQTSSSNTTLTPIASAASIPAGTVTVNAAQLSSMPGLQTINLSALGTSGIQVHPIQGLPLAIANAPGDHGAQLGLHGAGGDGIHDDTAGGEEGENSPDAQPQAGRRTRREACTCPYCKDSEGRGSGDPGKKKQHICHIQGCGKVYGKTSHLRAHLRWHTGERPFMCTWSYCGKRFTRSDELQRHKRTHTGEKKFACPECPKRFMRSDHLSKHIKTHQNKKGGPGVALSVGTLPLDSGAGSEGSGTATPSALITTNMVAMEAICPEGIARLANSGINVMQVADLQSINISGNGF
Chain of Nuclear receptor subfamily 1 group I member 3 (Homo sapiens) (Q14994 whole entry, looked up, the tested form may be a part): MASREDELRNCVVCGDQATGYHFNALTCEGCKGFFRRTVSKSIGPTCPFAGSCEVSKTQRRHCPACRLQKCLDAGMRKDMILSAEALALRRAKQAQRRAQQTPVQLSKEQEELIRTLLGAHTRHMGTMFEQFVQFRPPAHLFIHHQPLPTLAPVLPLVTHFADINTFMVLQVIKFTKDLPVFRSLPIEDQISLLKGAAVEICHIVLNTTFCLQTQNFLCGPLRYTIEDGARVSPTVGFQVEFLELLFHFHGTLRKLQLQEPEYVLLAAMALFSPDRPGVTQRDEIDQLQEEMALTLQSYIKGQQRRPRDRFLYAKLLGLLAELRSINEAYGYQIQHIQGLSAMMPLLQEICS
Chain of Signal transducer and activator of transcription 3 (Homo sapiens) (P40763 whole entry, looked up): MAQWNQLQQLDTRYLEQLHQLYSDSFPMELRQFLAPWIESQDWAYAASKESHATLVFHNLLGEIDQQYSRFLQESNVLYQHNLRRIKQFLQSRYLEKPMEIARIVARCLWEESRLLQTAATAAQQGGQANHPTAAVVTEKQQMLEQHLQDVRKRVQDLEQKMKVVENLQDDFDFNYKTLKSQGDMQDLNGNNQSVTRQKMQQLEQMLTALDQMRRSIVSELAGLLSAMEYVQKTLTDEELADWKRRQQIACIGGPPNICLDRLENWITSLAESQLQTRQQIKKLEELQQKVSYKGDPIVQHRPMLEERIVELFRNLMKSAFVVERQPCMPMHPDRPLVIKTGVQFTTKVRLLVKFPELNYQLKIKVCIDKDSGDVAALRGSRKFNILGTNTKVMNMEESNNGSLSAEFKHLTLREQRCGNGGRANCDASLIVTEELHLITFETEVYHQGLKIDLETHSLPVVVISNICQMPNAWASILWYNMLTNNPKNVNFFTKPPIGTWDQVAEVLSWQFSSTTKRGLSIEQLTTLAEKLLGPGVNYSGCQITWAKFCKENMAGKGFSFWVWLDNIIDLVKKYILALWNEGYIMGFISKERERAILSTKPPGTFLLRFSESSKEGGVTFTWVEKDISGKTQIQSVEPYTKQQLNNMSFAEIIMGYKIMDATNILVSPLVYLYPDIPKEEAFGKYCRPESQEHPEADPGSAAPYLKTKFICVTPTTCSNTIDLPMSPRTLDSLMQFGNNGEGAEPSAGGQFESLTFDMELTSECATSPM
Chain of Estrogen receptor (Homo sapiens) (P03372 whole entry, looked up, the tested form may be a part): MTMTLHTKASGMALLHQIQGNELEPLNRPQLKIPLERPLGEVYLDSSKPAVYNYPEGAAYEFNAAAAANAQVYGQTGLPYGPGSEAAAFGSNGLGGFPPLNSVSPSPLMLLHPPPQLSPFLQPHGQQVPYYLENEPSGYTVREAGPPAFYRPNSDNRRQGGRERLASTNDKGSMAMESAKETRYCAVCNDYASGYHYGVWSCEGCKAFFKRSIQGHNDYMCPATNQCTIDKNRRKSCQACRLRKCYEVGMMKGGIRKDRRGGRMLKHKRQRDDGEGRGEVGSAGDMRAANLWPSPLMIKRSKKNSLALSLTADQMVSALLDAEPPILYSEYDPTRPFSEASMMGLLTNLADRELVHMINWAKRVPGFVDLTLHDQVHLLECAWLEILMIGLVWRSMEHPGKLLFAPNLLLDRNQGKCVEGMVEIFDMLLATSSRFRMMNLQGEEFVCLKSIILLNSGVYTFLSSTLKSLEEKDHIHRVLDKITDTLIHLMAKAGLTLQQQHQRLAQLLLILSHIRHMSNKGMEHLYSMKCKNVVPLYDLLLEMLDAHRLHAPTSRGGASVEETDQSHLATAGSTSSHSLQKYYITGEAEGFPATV
Chain of X-box-binding protein 1 (Homo sapiens) (P17861 whole entry, looked up): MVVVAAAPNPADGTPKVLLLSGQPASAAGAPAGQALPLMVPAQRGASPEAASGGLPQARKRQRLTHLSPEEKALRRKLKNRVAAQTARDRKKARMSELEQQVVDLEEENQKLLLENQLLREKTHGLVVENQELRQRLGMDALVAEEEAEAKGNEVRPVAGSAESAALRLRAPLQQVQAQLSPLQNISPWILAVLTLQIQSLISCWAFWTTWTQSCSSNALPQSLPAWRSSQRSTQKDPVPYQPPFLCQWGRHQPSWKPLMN
Chain of Paired box protein Pax-6 (Homo sapiens) (P26367 whole entry, looked up): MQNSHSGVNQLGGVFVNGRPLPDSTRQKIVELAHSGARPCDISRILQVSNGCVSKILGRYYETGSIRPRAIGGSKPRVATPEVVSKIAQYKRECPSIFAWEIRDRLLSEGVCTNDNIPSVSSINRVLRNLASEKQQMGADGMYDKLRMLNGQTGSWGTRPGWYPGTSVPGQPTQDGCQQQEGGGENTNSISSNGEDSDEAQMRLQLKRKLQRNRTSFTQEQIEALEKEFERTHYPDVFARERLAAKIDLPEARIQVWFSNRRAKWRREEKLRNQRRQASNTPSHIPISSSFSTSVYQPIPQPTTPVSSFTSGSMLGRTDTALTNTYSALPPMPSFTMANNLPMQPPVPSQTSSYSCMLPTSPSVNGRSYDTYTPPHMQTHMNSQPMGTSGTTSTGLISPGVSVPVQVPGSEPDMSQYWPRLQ
Chain of Estrogen-related receptor gamma (Homo sapiens) (P62508 whole entry, looked up, the tested form may be a part): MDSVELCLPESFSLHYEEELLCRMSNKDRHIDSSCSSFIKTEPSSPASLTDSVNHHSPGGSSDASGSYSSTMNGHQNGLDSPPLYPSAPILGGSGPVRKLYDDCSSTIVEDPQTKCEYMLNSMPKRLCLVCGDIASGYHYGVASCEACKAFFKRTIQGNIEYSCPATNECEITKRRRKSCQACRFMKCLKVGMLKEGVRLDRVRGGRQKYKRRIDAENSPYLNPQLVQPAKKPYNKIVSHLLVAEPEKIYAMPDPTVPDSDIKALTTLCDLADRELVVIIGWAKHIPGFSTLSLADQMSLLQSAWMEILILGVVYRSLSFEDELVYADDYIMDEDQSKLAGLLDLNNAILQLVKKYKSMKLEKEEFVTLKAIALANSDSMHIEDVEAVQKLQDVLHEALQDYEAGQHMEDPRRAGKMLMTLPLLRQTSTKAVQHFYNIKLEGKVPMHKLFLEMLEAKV
Chain of Steroid hormone receptor ERR1 (Homo sapiens) (P11474 whole entry, looked up, the tested form may be a part): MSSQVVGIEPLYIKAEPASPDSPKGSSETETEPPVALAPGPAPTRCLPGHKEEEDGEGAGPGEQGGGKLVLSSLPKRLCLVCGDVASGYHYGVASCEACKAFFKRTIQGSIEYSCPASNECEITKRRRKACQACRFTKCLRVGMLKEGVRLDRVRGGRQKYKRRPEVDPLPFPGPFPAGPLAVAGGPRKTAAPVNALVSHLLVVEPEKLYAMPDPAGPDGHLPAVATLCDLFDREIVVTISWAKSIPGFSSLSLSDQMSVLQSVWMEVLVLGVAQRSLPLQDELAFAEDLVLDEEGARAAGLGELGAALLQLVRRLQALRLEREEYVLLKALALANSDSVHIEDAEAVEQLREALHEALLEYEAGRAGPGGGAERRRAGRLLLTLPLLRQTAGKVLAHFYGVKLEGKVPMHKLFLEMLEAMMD

In the case of `CCCCCCCCOc1ccc(C(=O)c2ccccc2)c(O)c1`, the result in assay [1], in assay [2], in assay [3], in assay [4], in assay [5] and in [6] was inactive. Besides, the outcome in assay [7], in assay [8], in assay [9], in [10], in [11] and in assay [12] was inactive. For the same compound, the outcome in assay [13], in assay [14], in assay [15], in assay [16], in assay [17] and in [18] was inactive.

`Cc1c2ccccc2c(C)c2c1ccc1ccccc12`: the outcome in [1], in [3], in assay [7], in [8], in assay [9] and in [10] was inactive. For the same compound, the compound was classed as inactive in assay [12], in assay [16], in assay [19] and in assay [18]. Besides, the AC50 – broadly, the midpoint of the concentration-response curve, whichever way the signal moves – in [2] was 2.42 µM (active); in assay [4], 54.8 µM (active); in assay [5] it was 52.4 µM (active); in [6], 6.93 µM (active); in [11], 54.4 µM (active); in assay [13] it was 44.7 µM (active). Moreover, in [14], the AC50 is 11.4 µM (active).

Regarding `Oc1ccc2ccccc2c1`, the call in assay [1], in assay [2], in [4], in assay [5], in assay [6] and in assay [7] was inactive. In addition, the outcome in [8], in assay [9], in assay [10], in assay [11], in [12] and in assay [16] was inactive. In addition, in assay [17], the compound was called inactive.

Take `O=C(OCCCCCCOC(=O)c1ccccc1)c1ccccc1`: the compound was called inactive in assay [1], in assay [2], in assay [4], in assay [5], in [6] and in assay [7]. Besides, the compound was called inactive in [8], in [9], in assay [10], in [11], in assay [12] and in assay [13]. Besides, the outcome in [14], in assay [15] and in assay [18] was inactive.

For the compound `Cc1ncc(CO)c(CO)c1O`, the compound was called inactive in assay [1], in assay [2], in [3], in [4], in assay [5] and in [6]. The compound was called inactive in assay [7], in assay [8], in [9], in assay [10], in assay [11] and in assay [12]. Also, the compound was called inactive in assay [16], in assay [17] and in assay [19].
